The text below walks through data of PubChem BioAssay AID624309 (Sanford-Burnham Center for Chemical Genomics, 2012).

In all, about 2,000 compounds went through this assay and about 260 (13%) were called active. Only a sample is shown. Unmarked numbers belong to inactive results. No stated cut-off is given here; in the data, active means inhibition mostly above about 42% (no sharp cut-off); inactive means mostly below about 42%.

For orientation: inhibition means the change of the read-out against control, counted positive when it falls.

The test has as its system Nicotinate mononucleotide adenylyltransferase NadD (Staphylococcus aureus N315). Put plainly: S. aureus NadD enzyme activity blockers – biochemical, colorimetric, single concentration, confirmation (AID 624309). Particulars: purified S. aureus NadD, colorimetric enzyme assay; at 20 µM; active compounds read high.
With `CCOc1ccc2nc(N3CCCN(C(=O)Nc4ccccc4C)CC3)c(C#N)cc2c1`, the inhibition was -3.08%.
The same measure for `Cc1ccc(Cn2nnc3c(=O)[nH]c(C4CCN(S(=O)(=O)/C=C/c5ccccc5)CC4)nc32)cc1`: 37%; for `O=C(COC(=O)c1ccc(Oc2ccccc2)cc1)Nc1nnc(-c2ccccc2)o1`: 72.6% (active); for `NS(=O)(=O)c1ccc(NC(=O)COC(=O)c2c3c(nc4ccccc24)/C(=C\c2ccc4c(c2)OCO4)CCC3)cc1`: 74.4% (active).
The same measure for `C#Cc1cc(N2CCN(C(=O)c3ccoc3)CC2)n2nc(-c3cccc(Cl)c3)cc2n1`: 25.9%; for `CC(=O)Nc1ccc(C(=O)Nc2nc(-c3cc(C)n(Cc4ccccc4)c3C)cs2)cc1`: 14.3%; for `COc1cc(C2CC(=O)N3CN(Cc4ccccc4)CSC3=C2C#N)ccc1OCc1ccccc1` (stereo unspecified): 4.07%.
The same measure for `COc1ccc(-n2c(SCC(=O)Nc3sc4c(c3C#N)CCCC4)nnc2-c2ccc(O)cc2)cc1`: 6.59%.
As to `Nc1[nH]c(=S)nc2nc(-c3ccccc3)c(-c3ccccc3)nc12`, the inhibition is 38.5%.
Regarding `O=C(N/N=C/c1ccc(Cl)cc1)c1nc2ccc([N+](=O)[O-])cc2c(=O)[nH]1`, the inhibition is 9.54%.
For the compound `CCCn1c(C)cc(-c2csc(NC(=O)CCc3nc4ccccc4c(=O)[nH]3)n2)c1C`, the inhibition is 25.1%.
As for `Cc1ccc(NS(=O)(=O)c2ccc(N/N=C/c3ccccc3OCC(=O)O)c([N+](=O)[O-])c2)c(C)c1`, the figure is 64.9% (active); as for `Cc1ccc(-c2nc(-c3cccnc3)sc2CC(=O)Nc2ccc(C)c(Cl)c2)cc1`, -1.82%; as for `COc1ccc(C(=O)Nc2cccc(/C=C(/CCC(=O)O)c3nc4ccccc4s3)c2)cc1`, 35.7%.
As for `N#CCC(=O)Nc1ccc(C(=O)OCC(=O)Nc2sc3c(c2C#N)CCCC3)cc1`, the figure is 24.8%; as for `CC1(OC(=O)C2CCCC2)C(=O)C=C2C=C(c3ccc(C#N)cc3)OC=C2C1=O` (stereo unspecified), 73.5% (active); as for `CCOc1cc(/C=C2/N=C(c3ccc(C(C)(C)C)cc3)OC2=O)cc(Cl)c1OS(C)(=O)=O`, 11.4%.
For the compound `O=C(COc1ccc([N+](=O)[O-])cc1)Nc1ccc(N2CCCC2)cc1`, the inhibition is -0.14%.
For the compound `COc1ccc(Br)cc1/C=N/Nc1ccc(S(=O)(=O)Nc2ccccc2C(=O)O)cc1[N+](=O)[O-]`, the inhibition was 73.9% (active).
`COC(=O)c1ccc2nc(-c3ccc(C)cc3)c(Cc3ccc(OC)cc3C)n2c1`: the inhibition is 12.6%.
As for `COc1ccccc1/C=C/C=N/n1c(-c2ccc(Cl)cc2Cl)n[nH]c1=S`, the inhibition is 17.4%.
As for `CC(C)Oc1ccc(/C=C(\NC(=O)/C=C/c2ccco2)C(=O)NCCc2nc3ccccc3[nH]2)cc1`, the figure is 37.9%; as for `NC(c1csc(NC(=O)Nc2ccccc2Oc2ccccc2)n1)c1ccccc1Cl` (stereo unspecified), 25.9%.
Regarding `Cc1cc(C)c(S(=O)(=O)NN=C2c3ccccc3[C@H]3Cc4csc[n+]4[C@@H]23)c(C)c1`, the inhibition is 30.1%.
As for `O=C(Nc1cccc(-c2nc3ccccc3[nH]2)c1)c1ccc(C(=O)Nc2cccc(-c3nc4ccccc4[nH]3)c2)cc1`, the inhibition was 34.9%.
For the compound `Nc1nc2n(n1)C(c1ccco1)CC(c1ccc(Cl)c(Cl)c1)N2` (stereo unspecified), the inhibition is 13.2%.
For the compound `O=C1NC[C@H](Cc2ccc(O)cc2)N(C[C@@H]2CCCN2C[C@H](Cc2ccccc2)N2C[C@H](Cc3ccccc3)N(CC3CCCCC3)C(=O)C2=O)C1=O`, the inhibition was 38.1%.
As for `Cc1ccc(-n2c(SCC(=O)N/N=C/C=C/c3ccccc3[N+](=O)[O-])nc3ccccc3c2=O)cc1`, the figure is 3.65%; as for `COc1cccc2sc(NNC(=O)c3nc4ccccc4s3)nc12`, 43.7%; as for `O=C1Nc2cc(C(=O)N3CCN(c4ccc(F)cc4)CC3)ccc2NC1CSCc1cccc(F)c1` (stereo unspecified), 41.8%.
On to `CCCn1c(C(C)Nc2nc(-c3ccc(C)cc3)cs2)nc2cc(Cl)c(N3CCCCC3)cc21` (stereo unspecified), for which the inhibition is 0.81%.
